Screening results as filed in PubChem.
D3 ag = activates the human D3 dopamine receptor; P35462; D3R DiscoveRx beta-arrestin cells, luminescence, 90 min; max activation, %; 0.58% of 410,000 active; AID 652048; in the data active means max activation above about 30%; further: 0% is about no effect
Target sequence (P35462 whole entry, looked up): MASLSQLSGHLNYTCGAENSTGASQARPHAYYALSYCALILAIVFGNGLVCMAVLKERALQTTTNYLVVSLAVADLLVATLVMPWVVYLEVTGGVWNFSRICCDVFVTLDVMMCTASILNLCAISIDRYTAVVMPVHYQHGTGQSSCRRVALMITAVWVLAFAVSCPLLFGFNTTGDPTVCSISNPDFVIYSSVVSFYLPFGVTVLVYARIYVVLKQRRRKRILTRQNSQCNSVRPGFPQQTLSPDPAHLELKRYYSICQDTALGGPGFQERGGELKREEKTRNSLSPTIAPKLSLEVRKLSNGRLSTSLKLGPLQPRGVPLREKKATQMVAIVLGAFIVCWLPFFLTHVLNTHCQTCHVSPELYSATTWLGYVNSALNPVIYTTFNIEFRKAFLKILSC
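Cells at 1500/well, incubated overnight, then treated with pinned compounds (dopamine as control) for 90 min at 37 degrees C. DiscoveRx reagent added for 30 - 60 minutes at room temperature; luminescence read.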
DRD3 antagonist = D3 dopamine receptor (human) antagonism | P35462 | D3R cells, DiscoveRx beta-arrestin luminescence, antagonist mode; stronger effect = lower value | max response, negative = inhibition, % | 2.5% of 360,000 active | AID 652054; in the data active means max response below about -50%; inconclusive means no clear call, values can overlap the other calls; further: on the % scale 0 is the no-effect control and ±100 the full control effect
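Cells plated overnight at 1500 cells/well, then exposed to library compounds with dopamine controls for 90 minutes at 37 degrees C. DiscoveRx reagent added for 30–60 minutes at room temperature; luminescence read, quantitative HTS format.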
D1 PAM = potentiators of human D1 dopamine receptor. 0.036% of 360,000 active. P21728. HEK293 TREx D1 cells, calcium flux, dopamine EC20 potentiation. potentiation, % at 10 µM. AID 504651; in the data active means potentiation above about 30%; further: 0% is about no effect
D1 ag = activates the human D1 dopamine receptor; P21728; HEK293 T-REx D1 cells, calcium flux, agonist mode; activation, % at 2 µM; 1% of 360,000 active; AID 504660; in the data active means activation above about 30%; further: 0% is about no effect
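Inducible HEK293 T-REx D1 cells, force-coupled to calcium signalling, were plated at 4000 cells/well with tetracycline and held overnight at 30 C. After no-wash calcium dye loading, compound-evoked calcium rise over 180 s flagged agonists.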
D1 antag = antagonists of human D1 dopamine receptor; P21728; 3.2% of 360,000 active; activity change, negative = inhibition, % at 10 µM; HEK293 TREx D1 cells, calcium flux, dopamine EC80; stronger effect = lower value; in the data active means activity change below about -30%; further: on the % scale 0 is the no-effect control and ±100 the full control effect
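Inducible Hek293 Trex D1 cells (tetracycline, overnight, 30 C). Calcium dye 30–90 min RT. Antagonist mode: EC80 dopamine added after 180 s compound read.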
* = called active by the depositor; ? = inconclusive; . = no result given. Shown are actives, neighbours in structure and some others; about 6.1% of the full set was active somewhere.

SMILES	D3 ag	DRD3 antagonist	D1 PAM	D1 ag	D1 antag
CCOC(=O)Cc1cc(=O)[nH]c(/N=C(\N)Nc2ccc(C)c(C)c2)n1	1	-6	-7	4	-44*
COc1ccc(-c2nnc(SCC(=O)Nc3ccc(Cl)cc3)n2C)cc1	-6	-57*	1	-1	3
CCCOc1cc(NCc2ccccc2)c2ncn(C(C)C)c2c1	10	7	15	33*	43
Cc1ccc(Cl)cc1NC(=O)COCc1cc(-c2ccco2)on1	2	.	3	0	1
Nc1ncnc2c1ncn2[C@H]1C[C@H](O)[C@@H](CO)O1	-17	0	1	1	3
O=C(N/N=C/c1c(O)n(Cc2ccccc2)c(=O)c2ccccc12)c1cccnc1	5	40	4	47*	10
Cc1sc2ncn(CC(=O)N3CCN(c4ccccc4)CC3)c(=O)c2c1S(=O)(=O)N1CCC(C)CC1	-10	.	0	1	3
O=C(CCn1cccn1)Nc1ccc(Br)cc1F	2	.	-7	0	-6
COc1ccc(S(=O)(=O)N2CCC(O)(c3ccc(Cl)cc3)CC2)cc1	-5	12	-7	11	-36*
CC1=C(C(=O)Nc2ccccc2C)C(c2cccs2)n2nc(SCc3ccccc3)nc2N1 (stereo unspecified)	-9	.	0	7	-8
Cc1ccc(S(=O)(=O)N(Cc2ccccc2)c2ccccc2C(=O)NCc2cccnc2)cc1	5	-2	-6	3	-38*
Cc1ccccc1Nc1nnc(-c2ccc(C)c(S(=O)(=O)N3CCOCC3)c2)c2ccccc12	-15	.	-1	2	-17
COc1ccc(Cl)cc1NC(=O)CN1C(=O)CSc2ccc(S(=O)(=O)N3CCCC3)cc21	-22	.	-4	15	-5
COc1ccccc1N1N=C(c2ccc([N+](=O)[O-])cc2)CC1c1ccccc1 (stereo unspecified)	-6	-9	-4	63*	-6
Cc1ccc2c(=O)c(C(=O)c3ccc(F)cc3)cn(CC(=O)NCc3ccccc3Cl)c2n1	-4	.	-4	2	-5
CCc1cccc(C)c1NC(=O)NC1COc2ccccc2C1 (stereo unspecified)	-12	.	1	1	-1
Cc1ccc(-n2c(SCc3ccccc3C)nc3[nH]ncc3c2=O)cc1C	8	.	-8	1	-78*
COCC(=O)Nc1cc(Sc2ccccc2)ccc1N=C(NC(=O)OC)NC(=O)OC	11	.	.	.	.
CC(C)=CC(=O)Nc1ccc(Cl)cc1	0	-1	1	3	-11
CCCc1nnc(NC(=O)c2cc3ccccc3oc2=O)s1	1	0	1	-1	-11
COCc1cc(C)nc(OCC(=O)N/N=C/c2ccccc2)c1C#N	1	0	-1	9	-5
CCOc1ccc(Nc2oc(/C=C/c3cccc(OC)c3)nc2C#N)cc1	4	.	1	1	0
CCCCCCc1cc2cc(-c3nnc(-c4cccc(Cl)c4)o3)c(=O)oc2cc1O	-15	.	-2	129*	-2
C1COCCNCCOCCOCCN1	1	-92*	5	2	-8
Cc1cc(C)nc(Nc2ccccc2Cl)n1	-15	-70*	-3	8	-15
SMILES	D3 ag	DRD3 antagonist	D1 PAM	D1 ag	D1 antag
COC(=O)CC(=O)CSc1nc2cc(C(=O)NC(C)C)ccc2c(=O)n1CCc1ccccc1	6	.	-6	3	-20
Cc1cccc(-c2noc(-c3ccc(NCc4ccco4)c([N+](=O)[O-])c3)n2)c1	-9	.	2	22	-15
COc1ccc(CN(Cc2ccco2)C(=O)c2ccccc2F)cc1	-15	.	3	1	6
COc1ccc(C)cc1NC(=O)C(=O)NCCc1csc(-c2ccc(C)cc2)n1	11	.	4	3	9
O=c1c(=O)n(-c2ccccc2)ccn1Cc1c(F)cccc1Cl	1	.	-2	-1	11
Cc1ccc(S(=O)(=O)Nc2ccc(-c3ccc(N4CCCCCC4)nn3)cc2)c(C)c1	5	.	0	0	-3
NC(=O)c1ccsc1NC(=O)COC(=O)Cc1cccc2ccccc12	2	-12	6	12	-30
COc1ccc(OC2C(=O)N(Cc3ccc(F)cc3)C2c2cc(OC)c(OC)c(OC)c2)cc1 (stereo unspecified)	-1	-12	5	8	-6
Cc1cccc(C)c1NC(=O)CNC(=O)c1ccccc1	0	5	.	11	-31*
Cc1cccc(CNC(=O)c2sc3ncnc(N(C)C4CCCCC4)c3c2C)c1	5	.	-2	6	-6
CCC(C)n1c(=O)c2sccc2n2c(CCCC(=O)Nc3ccc(F)cc3)nnc12 (stereo unspecified)	-20	.	-2	3	-13
CCc1cccc(OCC(=O)Nc2ccc(C)c(S(=O)(=O)N3CCCCCC3)c2)c1	9	-3	3	33*	-17
CCOC(=O)c1ccc(NC(=O)Cn2nc(C)c3ccccc3c2=O)cc1	4	7	40*	0	-10
CCOC(=O)C1C(=O)NC(c2ccccc2)=NC1c1ccc(Cl)cc1 (stereo unspecified)	-4	18	0	1	-11
Nc1nc(-c2ccccc2)c(-c2ccccc2)n1N	1	-7	-3	10	8
CC(=O)Nc1cc(-c2cccc(C(=O)NCCN(C)C)c2)cn2c(-c3ccccc3)cnc12	-24	-52*	.	.	.
COc1c(C)c2c(c(O)c1C/C=C(\C)CCC(=O)OCCN1CCOCC1)C(=O)OC2	-11	.	.	.	.
Cc1ccc(-n2ncc3c(N4CCN(Cc5ccccc5)CC4)ncnc32)cc1	6	.	-3	-1	4
Cc1ccc2nc(-c3ccc(NS(C)(=O)=O)cc3)cc(-c3ccccc3)c2c1	18	-16	9	3	19
CCC(C)NCCOCCOc1ccc(F)cc1 (stereo unspecified)	-9	-66*	-5	3	-1
Cc1ccccc1C(=O)N/N=C/c1cccc2ccccc12	-1	-4	5	0	-89*
Cc1nc2c(C(=O)NCCC(C)C)cnn2c(C)c1Cc1c(F)cccc1Cl	-6	.	-2	0	-3
C=CCn1c(-c2ccccc2)c[nH]c1=S	-3	-68*	-4	6	7
CN1CCN(C2=Nc3ccccc3Oc3ccc(Cl)cc32)CC1	-79	-110*	-7	0	-93*
CCOc1ccc(OCCOCCN2CCc3ccccc3C2)cc1	-6	-58*	-4	2	6
Cc1cccc(-c2noc(-c3cc(C(C)C)[nH]n3)n2)c1	0	.	-3	42*	-9
COc1ccc(Cl)cc1Nc1nc(C)cc(=O)[nH]1	-15	-81*	-3	1	-3
COc1ccc(N2CCN(C(c3ccccc3)c3sc4nc(-c5ccco5)nn4c3O)CC2)cc1 (stereo unspecified)	-15	.	-1	-3	.
Cc1ccc(C(=O)N2CCC(C(=O)c3ccc(Cl)cc3)CC2)cc1	0	-15	-7	6	-44*
CCCCN(CCCC)S(=O)(=O)c1ccc2oc(C(=O)NCc3ccccc3)c(C)c2c1	-3	.	-1	27	-5
